hNpr1 antagonist – human Npr1 receptor antagonism. 76,000 compounds, 1.6% hits. P16066. HEK293 hNpr1 GloSensor cGMP, ANP-stimulated luminescence. AID 1347048. Potency, µM (top dose mostly 46.3 µM), hits mostly inhibitors; calls by dose curve; note: nearly all actives have a fitted effect of over 60% in size
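HEK293 cells stably expressing human Npr1 and cGMP GloSensor pGS-40F, loaded 2 h with 2% GloSensor reagent, given compound 30 min at room temperature. Luminescence read before and 20 min after 0.1 nM hNppA.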
HEK293 tox – kills HEK 293 cells | HEK 293 viability, ATP luminescence (CellTiter-Glo), 48-72 h | Potency, µM (doses to about 115 µM), most hits filed as inhibitors | 94,000 compounds, 6.6% hits | AID 1345083; note: nearly all actives have a fitted effect of over 60% in size
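ATP-coupled CellTiter-Glo luminescence served as viability read-out, recorded 10 min after reagent addition at room temperature. HEK 293 cells, 250 cells/well, had been incubated with pintool-transferred compound for 48 or 72 hr at 37 degree Celsius.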
Luciferase inh – Photinus pyralis luciferase inhibition | P08659 | purified P. pyralis luciferase, luminescence, biochemical | Potency, µM (doses to about 115 µM), most hits filed as inhibitors | 76,000 compounds, 2.5% hits | AID 1347043; note: nearly all actives have a fitted effect of over 65% in size
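Purified 10nM P. pyralis luciferase with 10uM D-luciferin and 10uM ATP in 50mM Tris acetate pH 7.5, 10mM Mg acetate, 0.01% Tween-20, 0.05% BSA. qHTS titration; luminescence read by CCD imager.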
GPT2 inh – inhibitors of human GPT2 alanine aminotransferase; Q8TD30; Recombinant GPT2, coupled pyruvate oxidase/HRP Amplex Red fluorescence; Potency, µM (top dose mostly 57.7 µM), actives largely listed as inhibitors; 100,000 compounds, 0.25% hits; note: nearly all actives have a fitted effect of over 60% in size
Target sequence (Q8TD30 whole entry, looked up): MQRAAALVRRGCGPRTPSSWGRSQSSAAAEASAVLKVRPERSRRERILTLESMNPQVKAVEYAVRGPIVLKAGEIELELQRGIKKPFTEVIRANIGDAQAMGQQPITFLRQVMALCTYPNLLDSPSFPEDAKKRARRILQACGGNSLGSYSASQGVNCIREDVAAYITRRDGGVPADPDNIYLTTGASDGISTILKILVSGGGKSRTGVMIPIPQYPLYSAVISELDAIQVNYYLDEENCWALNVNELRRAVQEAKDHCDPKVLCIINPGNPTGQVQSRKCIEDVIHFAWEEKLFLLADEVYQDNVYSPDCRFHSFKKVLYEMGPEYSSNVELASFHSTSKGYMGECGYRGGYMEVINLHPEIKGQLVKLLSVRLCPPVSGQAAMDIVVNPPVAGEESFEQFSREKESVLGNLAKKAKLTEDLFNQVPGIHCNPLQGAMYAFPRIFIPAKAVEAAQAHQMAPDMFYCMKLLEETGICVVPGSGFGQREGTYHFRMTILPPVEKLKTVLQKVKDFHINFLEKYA
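Recombinant GPT2 (10ng/uL) with 250uM a-KG and 2mM L-alanine, 30 min at room temperature, in HEPES pH 7.5 buffer. Pyruvate detected by pyruvate oxidase/HRP/Amplex Red fluorescence after 30 min in the dark; AOA (50uM) as positive control.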
3T3 cytotox – NIH 3T3 cell cytotoxicity. NIH 3T3 viability, CellTiter-Glo ATP luminescence, 48-72 h. Potency, µM (series often up to 96.7 µM), most hits filed as inhibitors. 94,000 compounds, 4.3% hits. AID 1345082; note: nearly all actives have a fitted effect of over 55% in size
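Cells were seeded at 400 per well, treated with pin-transferred compound, and kept 48 or 72 hr at 37 °C before CellTiter-Glo addition and luminescence imaging of cellular ATP.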
NPR1 antag cnf – hNpr1 antagonism, confirmation assay; shares compounds with hNpr1 antagonist; HEK293 hNpr1 cGMP GloSensor luminescence, ANP-stimulated; Potency, µM (doses to about 57.6 µM), usual class: inhibitors; 1,400 compounds, 76% hits; calls by dose curve; note: nearly all actives have a fitted effect of over 70% in size
Npr2 selectivity – hNpr2 antagonism, selectivity versus Npr1; 1,400 compounds, 67% hits; AID 1347046; shares compounds with hNpr1 antagonist; HEK293 hNpr2 GloSensor cGMP luminescence, CNP-stimulated; Potency, µM (highest dose often 57.6 µM), hits mostly inhibitors; calls by dose curve; note: nearly all actives have a fitted effect of over 70% in size
FLuc inh counter – inhibits firefly luciferase, false Npr1 antagonist flag. shares compounds with hNpr1 antagonist. purified FLuc enzyme, luminescence, Km substrate. 1,400 compounds, 0.7% hits. Potency, µM (top dose mostly 57.6 µM), most hits filed as inhibitors
GloSensor ctrl – counter-screen for Npr1 antagonists: GloSensor control cell line; shares compounds with hNpr1 antagonist; HEK293 GloSensor cGMP, SNP-stimulated, luminescence; Potency, µM (series often up to 57.6 µM), hits mostly inhibitors; 1,400 compounds, 69% hits; calls by dose curve; note: nearly all actives have a fitted effect of over 70% in size
Hits are given with their value; i = inactive; ? = inconclusive; nt = no result shown. Rows were chosen to be rich in hits. Some 10% of all compounds tested hit in one or more screens of this group. Unless noted, calls come from the whole dose curve; as a rule, active = well fitted curve in the direction sought with a large enough effect; inconclusive = small, poorly fitted or top-dose-only effect, or another doubt; inactive = no such curve, though single readings can be large; an effect the other way counts as inactive or inconclusive.

SMILES	hNpr1 antagonist	HEK293 tox	Luciferase inh	GPT2 inh	3T3 cytotox	NPR1 antag cnf	Npr2 selectivity	FLuc inh counter	GloSensor ctrl
Cc1cnc(C(=O)N[C@@H]2CCC[C@@H]2C(=O)NCCc2cccs2)cn1	i	i	i	i	i	nt	nt	nt	nt
O=C(c1ccc(F)c(Cl)c1)N1CCC(Cc2nc(-c3cnccn3)no2)CC1	?	?	i	i	31.6µM	21.7µM	?	i	19.3µM
COc1ccccc1-c1cccc(C(=O)N2CCN([S+](=O)([O-])c3c(C)noc3C)CC2)c1	nt	?	nt	i	i	nt	nt	nt	nt
COc1cccc(C(=O)N2CCC3(C2)NC(=O)N(Cc2ccc(Cl)cc2)C3=O)c1 (centres undefined)	?	?	i	i	?	?	?	i	i
CC(C)N(CCCNC(=O)Nc1ccc(C(C)(C)C)cc1)C[C@H]1O[C@@H](n2cc(Br)c3c(N)ncnc32)[C@H](O)[C@@H]1O	nt	nt	nt	i	nt	nt	nt	nt	nt
COc1ccc(C(=O)N2CCCC(C(=O)N3CCC(N4CCOCC4=O)CC3)C2)cc1 (centres undefined)	nt	i	nt	i	i	nt	nt	nt	nt
COc1c(C)cccc1C(=O)N1CCOC(c2ccc(Cl)c(Cl)c2)C1 (centres undefined)	10µM	?	i	i	?	17.2µM	19.3µM	i	15.3µM
CCc1ncc(C(=O)N2CCN(Cc3ccccc3C#N)CC2)cn1	i	i	i	i	i	nt	nt	nt	nt
Cc1ccc(S(=O)(=O)N2CCC(n3cnnc3-c3ccccc3)CC2)c(C)c1	i	?	i	i	?	?	?	i	i
O=C(O)COc1ccc(-c2nccc3c2C(=O)N(Cc2cccc(C(F)(F)F)c2)CC(CNC(=O)C2CCOCC2)O3)cc1 (centres undefined)	?	?	i	i	?	8.6µM	?	i	5.4µM
O=C1NCCCCCCN(C(=O)c2ccncc2)[C@H]2CCC[C@@H]12	i	i	i	i	i	nt	nt	nt	nt
O=C(Nc1cccc2ccccc12)O[C@@H]1CO[C@H]2[C@@H]1OC[C@@H]2NC(=O)c1cccs1	22µM	?	i	?	i	35µM	?	i	31µM
CNC(=O)[C@@H]1CN(Cc2ccc3cc[nH]c3c2)C[C@H]1c1nc(C)no1	i	i	i	i	i	nt	nt	nt	nt
O=C(NC1CCN(c2cc(-c3ccc(F)cc3)[nH]n2)C1)c1ccc(Br)o1 (centres undefined)	i	?	i	?	?	nt	nt	nt	nt
N#Cc1ccc([S+](=O)([O-])N2CCC3(CC2)OCCN(CC2CC2)C3=O)cc1	17.8µM	i	i	i	?	31.4µM	?	i	28µM
CSc1ccc(NC(=O)c2ccc3c(c2)N(C)C2CCCCCN2C3=O)cc1 (centres undefined)	?	?	?	i	?	nt	nt	nt	nt
Cc1nn(C)cc1CN1C[C@@H](COCC2CC2)[C@H](c2ccccn2)C1	i	i	i	i	i	nt	nt	nt	nt
COc1ccc(C(=O)Nc2ccc3c(c2)CN(Cc2ccccc2Cl)C(=O)C(C)O3)cc1OC (centres undefined)	i	?	i	i	?	nt	nt	nt	nt
O=C(NCc1ccccc1F)c1ccc2c(c1)CN(Cc1ccncc1)CCO2	13µM	?	i	i	i	17µM	17µM	i	11µM
Fc1ccc(-c2[nH]ncc2CN(Cc2cccnc2)Cc2cccnc2)cc1	i	?	i	i	?	nt	nt	nt	nt
COC(=O)c1cccc(NC(=S)N[C@H]2CO[C@H]3[C@@H]2OC[C@H]3OC(=O)Nc2cccc(C(F)(F)F)c2)c1	?	45µM	i	i	?	27µM	22µM	i	22µM
O=C(Nc1ccc(Oc2ccccc2)cc1)O[C@@H]1CO[C@H]2[C@@H]1OC[C@@H]2NCC1CCCCC1	?	?	i	i	?	22µM	17µM	i	22µM

Screening results deposited in PubChem by National Center for Advancing Translational Sciences (NCATS).
